The nature of test [1]: ATG_PBREM_CIS: Attagene CIS-FACTORIAL HepG2 Assay for human Phenobarbital-responsive Enhancer Module (PBREM) (AID 2282955). Particulars: HepG2 PBREM cis-reporter, Attagene multiplexed transcription; actives raise or lower the signal. The method, boiled down:
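Transfected liver-derived HepG2 cells exposed 24 h; PBREM reporter transcript quantified via RT-PCR and capillary electrophoresis, with activity in either direction referenced to DMSO.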

Test [2] deals with Paired box protein Pax-6 (Homo sapiens) (UniProt P26367). As to the kind of experiment: ATG_Pax6_CIS: Attagene CIS-FACTORIAL HepG2 Assay for human Paired Box 6 (PAX6) (AID 2282956). Particulars: HepG2 CIS-FACTORIAL PAX6 reporter transcription, RNA readout; actives raise or lower the signal. The method, boiled down: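 HepG2 cells transiently transfected with cis-promoter-driven multiplexed reporter units sensing endogenous transcription factor activity; 24 h chemical exposure. Reporter mRNA quantified by RT-PCR, 6-FAM labelling, HpaI digestion and capillary electrophoresis; bidirectional fit versus DMSO baseline.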

Test [3] is described as follows: ATG_PXRE_CIS: Attagene CIS-FACTORIAL HepG2 Assay for human Pregnane X Receptor Element (PXRE) (AID 2282957). To be noted: HepG2 Attagene CIS-FACTORIAL PXRE reporter, mRNA; actives raise or lower the signal. In a few lines: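 Cells: HepG2, transiently transfected reporter units under cis promoter control. Exposure: 24 h. Detection: reporter mRNA via RT-PCR/CE fluorescence; bidirectional fitting, DMSO-referenced.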

Test [4] in a line: ATG_PPRE_CIS: Attagene CIS-FACTORIAL HepG2 Assay for human Peroxisome Proliferator-activated Response Element (PPRE) (AID 2282958). Particulars: HepG2 PPRE cis-element reporter, Attagene transcription factor profiling; actives raise or lower the signal. In a few lines:
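Measured endpoint: PPRE-controlled reporter mRNA, detected by RT-PCR and capillary electrophoresis fluorescence, from transiently transfected HepG2 cells 24 h after dosing. Curves fitted in both directions using DMSO baseline.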

Test [5] can be described thus: ATG_Sox_CIS: Attagene CIS-FACTORIAL HepG2 Assay for human SRY-box transcription factor (SOX) (AID 2282960). Particulars: HepG2 Attagene cis-factorial SOX reporter, mRNA; actives raise or lower the signal. In a few lines:
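Gain- or loss-of-signal endpoint, fitted bidirectionally with DMSO as negative control. Based on reporter mRNA from transfected HepG2 cells harvested 24 h post-treatment and quantified via RT-PCR and capillary electrophoresis.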

Test [6] addresses Transcription factor Sp1 (Homo sapiens) (UniProt P08047). As to the kind of experiment: ATG_Sp1_CIS: Attagene CIS-FACTORIAL HepG2 Assay for human Specificity Protein 1 (Sp1) (AID 2282961). Particulars: HepG2 Sp1 cis-reporter transcription, actives raise or lower the signal. In a few lines: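 Endpoint reflects endogenous Sp1 transcriptional activity, not an exogenous fusion protein: HepG2 cells with transfected cis-regulated reporters, 24 h dosing, RT-PCR/capillary electrophoresis mRNA read-out, DMSO-normalised bidirectional fit.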

Test [7] in a line: ATG_SREBP_CIS: Attagene CIS-FACTORIAL HepG2 Assay for human Sterol Regulatory Element Binding (SREBP) (AID 2282962). To be noted: HepG2 Attagene cis-factorial SREBP reporter, mRNA; actives raise or lower the signal. In a few lines: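 HepG2 cells transiently transfected with multiplexed cis-promoter reporter units sensing endogenous transcription factors; reporter mRNA measured 24 h after dosing by RT-PCR, 6-FAM labeling, HpaI digestion and capillary electrophoresis. Bidirectional fit versus DMSO.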

Test [8] deals with Signal transducer and activator of transcription 3 (Homo sapiens) (UniProt P40763). As to the kind of experiment: ATG_STAT3_CIS: Attagene CIS-FACTORIAL HepG2 Assay for human Signal Transducer and Activator of Transcription 3 (STAT3) (AID 2282963). To be noted: HepG2, Attagene cis-factorial STAT3 reporter transcription; actives raise or lower the signal. The method, boiled down: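 Endogenous STAT3-responsive cis-element activity was read in transiently transfected HepG2 cells after 24 h treatment. Reporter transcripts were quantified via RT-PCR and capillary electrophoresis, with DMSO as negative control and bidirectional curve fitting.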

Test [9] is described as follows: ATG_TA_CIS: Attagene CIS-FACTORIAL HepG2 Assay for human TA Basal Promoter (AID 2282964). To be noted: HepG2 Attagene CIS-factorial TA basal promoter reporter; actives raise or lower the signal. The method, boiled down: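 Background-control readout: TA basal promoter reporter mRNA, fitted in both directions relative to DMSO. Measured by RT-PCR and capillary electrophoresis 24 hours after treating HepG2 human liver cells transiently carrying multiplexed cis-regulated reporter constructs.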

The nature of test [10]: ATG_RORE_CIS: Attagene CIS-FACTORIAL HepG2 Assay for human RAR-related Orphan Receptor Element (RORE) (AID 2282959). Particulars: HepG2 Attagene cis-factorial RORE reporter, mRNA; actives raise or lower the signal. In a few lines:
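Transiently transfected HepG2 reporter cells were treated 24 h. Reporter transcripts were detected by RT-PCR and capillary electrophoresis, with bidirectional fitting against DMSO.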

Structures are written as SMILES. Several values for one entry are separate records, joined by “and”; a condition that tells them apart may be missing. Equal entries are not always repeated. A structure can be active in one record and inactive in another. Activity calls are given as the source filed them. Rule for the calls: active = hit-call score of the fitted dose curve at least 0.9, where 1 is the maximum; inactive = score below 0.9.

As usually defined, the AC50 is the concentration at which the activity in the assay is half-maximal.

Signal transducer and activator of transcription 3 (Homo sapiens), sequence (P40763 whole entry, looked up): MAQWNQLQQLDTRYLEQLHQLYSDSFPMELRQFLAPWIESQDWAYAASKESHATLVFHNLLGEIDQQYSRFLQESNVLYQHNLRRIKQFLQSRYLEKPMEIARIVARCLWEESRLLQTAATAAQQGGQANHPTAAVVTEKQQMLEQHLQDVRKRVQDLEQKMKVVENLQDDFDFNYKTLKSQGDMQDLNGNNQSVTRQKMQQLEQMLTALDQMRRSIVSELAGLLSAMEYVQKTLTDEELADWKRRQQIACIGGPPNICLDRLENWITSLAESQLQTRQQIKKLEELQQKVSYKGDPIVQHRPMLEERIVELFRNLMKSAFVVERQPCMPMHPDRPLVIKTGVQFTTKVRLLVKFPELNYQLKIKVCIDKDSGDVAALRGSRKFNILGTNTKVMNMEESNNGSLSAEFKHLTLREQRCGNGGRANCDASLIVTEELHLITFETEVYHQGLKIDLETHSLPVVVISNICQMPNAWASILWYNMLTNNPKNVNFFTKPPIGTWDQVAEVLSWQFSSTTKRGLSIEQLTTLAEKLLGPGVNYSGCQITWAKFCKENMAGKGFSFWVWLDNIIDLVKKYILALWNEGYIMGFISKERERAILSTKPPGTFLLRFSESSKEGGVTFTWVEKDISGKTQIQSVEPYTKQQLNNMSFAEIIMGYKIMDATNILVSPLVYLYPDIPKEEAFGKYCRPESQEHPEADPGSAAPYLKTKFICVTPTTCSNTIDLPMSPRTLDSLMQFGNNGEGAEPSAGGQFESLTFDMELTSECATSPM
Transcription factor Sp1 (Homo sapiens), sequence (P08047 whole entry, looked up, the tested form may be a part): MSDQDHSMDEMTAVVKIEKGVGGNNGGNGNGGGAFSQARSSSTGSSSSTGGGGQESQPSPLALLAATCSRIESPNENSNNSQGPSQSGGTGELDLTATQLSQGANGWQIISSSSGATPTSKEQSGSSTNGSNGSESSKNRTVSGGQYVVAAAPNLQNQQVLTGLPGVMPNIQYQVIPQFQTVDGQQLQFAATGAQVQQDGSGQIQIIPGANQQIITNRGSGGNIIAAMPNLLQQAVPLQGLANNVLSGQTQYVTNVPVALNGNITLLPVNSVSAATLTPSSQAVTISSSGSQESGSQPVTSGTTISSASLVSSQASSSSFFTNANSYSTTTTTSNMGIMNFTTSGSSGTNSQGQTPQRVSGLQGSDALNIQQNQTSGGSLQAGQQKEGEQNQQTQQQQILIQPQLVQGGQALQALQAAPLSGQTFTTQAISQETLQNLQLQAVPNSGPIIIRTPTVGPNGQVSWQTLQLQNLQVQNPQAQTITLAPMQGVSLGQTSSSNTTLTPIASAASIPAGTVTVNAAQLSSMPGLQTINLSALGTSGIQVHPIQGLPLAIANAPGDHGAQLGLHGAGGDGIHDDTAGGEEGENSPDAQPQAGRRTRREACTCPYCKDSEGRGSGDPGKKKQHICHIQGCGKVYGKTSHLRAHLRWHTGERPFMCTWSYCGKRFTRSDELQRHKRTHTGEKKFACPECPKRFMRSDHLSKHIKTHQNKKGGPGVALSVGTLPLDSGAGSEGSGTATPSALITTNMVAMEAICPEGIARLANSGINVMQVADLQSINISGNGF
Paired box protein Pax-6 (Homo sapiens), sequence (P26367 whole entry, looked up): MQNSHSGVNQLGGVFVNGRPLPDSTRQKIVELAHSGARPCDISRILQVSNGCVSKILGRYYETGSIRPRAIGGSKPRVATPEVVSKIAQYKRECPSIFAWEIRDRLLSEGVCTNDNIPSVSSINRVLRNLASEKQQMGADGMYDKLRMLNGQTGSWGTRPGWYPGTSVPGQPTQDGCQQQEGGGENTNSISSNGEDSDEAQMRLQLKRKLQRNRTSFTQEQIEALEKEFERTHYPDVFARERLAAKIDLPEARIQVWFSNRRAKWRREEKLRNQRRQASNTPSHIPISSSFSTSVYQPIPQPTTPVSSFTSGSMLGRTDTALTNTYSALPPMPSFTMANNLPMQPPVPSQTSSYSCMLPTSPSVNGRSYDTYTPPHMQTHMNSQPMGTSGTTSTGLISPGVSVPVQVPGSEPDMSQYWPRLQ

Consider `Oc1ccc(Cl)cc1Cc1ccccc1`, for which the concentration at half-maximal activity (AC50) in test [1] was 13.6 µM (active); in [2], 8.56 µM (active); in test [4], 9.13 µM (active) [middle of 6 runs]; in [5] it was 8.2 µM (active); in test [6], 13.4 µM (active); in [7], 7.03 µM (active) and 6.32 µM (active). In [9], the concentration at half-maximal activity (AC50) is 17.5 µM (active). In addition, the outcome in [1], in test [2], in test [3], in test [4], in [5] and in [6] was inactive. In addition, the result in test [7], in [8] and in test [9] was inactive.
Consider `N#CN`, for which the result in [1], in test [2], in test [3], in test [4], in test [10] and in test [5] was inactive. The molecule was called inactive in test [6], in test [7], in test [8] and in [9].
Regarding `Clc1ccccc1-c1nnc(-c2ccccc2Cl)nn1`, the result in test [1], in test [2], in test [3], in test [10], in test [5] and in test [6] was inactive. Further, the call in [7], in test [8] and in [9] was inactive. The AC50 in test [4] is 8.03 µM (active).
As for `CC(C)(C)C(O)/C(=C\c1ccc(Cl)cc1Cl)n1cncn1` (centres undefined), the result in test [1], in test [2], in test [4], in [10], in test [5] and in test [6] was inactive. In addition, the outcome in test [7], in test [8] and in [9] was inactive. Further, in [3], the concentration at half-maximal activity (AC50) was 5 µM (active).
`CN1CSC(=S)N(C)C1`: the result in test [1], in test [2], in test [3], in [10], in test [5] and in test [7] was inactive. In addition, the molecule was classed as inactive in test [8] and in test [9]. Further, the concentration at half-maximal activity (AC50) in [4] was 10.3 µM (active); in test [6], 50 µM (active).
Take `CCS(=O)(=O)c1cccnc1S(=O)(=O)NC(=O)Nc1nc(OC)cc(OC)n1`: the result in test [1], in [2], in test [3], in test [4], in test [10] and in test [5] was inactive. The molecule was classed as inactive in test [6], in test [7], in test [8] and in test [9]. In addition, the AC50 in test [3] is 60.5 µM (active).
Turning to `COc1nn(CSP(=S)(OC)OC)c(=O)s1`, the AC50 was 50 µM (active) in test [1] and 15.6 µM (active) in [3]. Besides, the outcome in test [2], in test [4], in test [10], in test [5], in [6] and in test [7] was inactive. Further, the molecule was called inactive in test [8] and in test [9].
`O=C(O)CCCOc1ccc(Cl)cc1Cl`: the result in test [1], in test [2], in test [3], in [4], in [10] and in test [5] was inactive. The call in test [6], in test [7], in test [8] and in test [9] was inactive. Also, the AC50 in test [3] is 27.1 µM (active); in test [4], 22.9 µM (active).
As to `N#Cc1c(Cl)c(Cl)c(Cl)c(C#N)c1Cl`, the outcome in test [1], in test [2], in test [4], in [10], in test [5] and in test [6] was inactive. Further, the molecule was classed as inactive in test [7], in test [8] and in test [9]. Moreover, the AC50 in test [3] was 0.121 µM (active).
As to `COP(=S)(OC)Oc1ccc(SC)c(C)c1`, the AC50 in test [1] was 39.3 µM (active); in [3], 10.8 µM (active); in test [10], 53.7 µM (active); in test [7], 24.7 µM (active). In addition, the molecule was called inactive in test [2], in test [4], in test [5], in [6], in test [8] and in test [9].
Turning to `O=[N+]([O-])c1c(Cl)c(Cl)c(Cl)c(Cl)c1Cl`, the outcome in test [1], in test [3], in [5], in test [6], in test [7] and in [8] was inactive. Besides, the call in [9] was inactive. The figures for the AC50 in [2], in test [4] and in test [10] were 50 µM (active), 2.32 µM (active) and 10.7 µM (active), respectively.
In the case of `CNC(=O)Oc1ccccc1OC(C)C`, the outcome in test [1], in test [2], in test [3], in test [4], in test [10] and in test [5] was inactive. Besides, the outcome in test [6], in test [7], in test [8] and in [9] was inactive.

These data come from PubChem BioAssay (EPA / NIEHS).
